From PubChem BioAssay
Records with an inconclusive call do not appear. Activity calls are given as the source filed them.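 Rule for the calls: active = viability at or below 27.92% in each of two runs, the all-compound median minus 4 SD; inconclusive = no clear call, values can overlap the other calls; inactive = the rest.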

Test: viability of PTEN-null HCT116 cells – cell-based, HCT116 clonal line, CellTiter-Glo, pilot screen (AID 824);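 note: 0% = 20 µM Hyamine control and 100% = vehicle cell control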
Details: HCT116 PTEN-deleted viability, 60 h, at 10 µM, stronger effect = lower value

SMILES | viability
CCOC(=O)Cn1c(=O)oc2cc(S(=O)(=O)NCc3ccccn3)ccc21 | 95.1% (inactive)
CCOC(=O)C1C(C)N=C2SCC(=O)N2C1c1cccc(Br)c1 (stereo unspecified) | 93.2% (inactive)
CN1CCN(c2cc3c(c4c2[nH]c2ccccc24)C(=O)CC(C)(C)C3)CC1 | 1.58% (active)
Cc1cc(/C=N/n2cnnc2)c(C)n1-c1ccc(C(=O)O)cc1 | 99% (inactive)
O=C(CSc1cn(Cc2ccccc2)c2ccccc12)Nc1nccs1 | 85.4% (inactive)
CCOC(=O)CN1Cc2cccc(C(=O)O)c2C1=O | 96.3% (inactive)
CCOC(=O)C1CCCN(C(=O)c2ccc(CNc3c(N4CCC(C)CC4)c(=O)c3=O)cc2)C1 (stereo unspecified) | 98.9% (inactive)
O=C1C(Cl)=C(N2CCCCCC2)C(=O)N1c1ccccc1 | 93.2% (inactive)
O=C(Nc1c(C(=O)O)oc2ccc(Br)cc12)c1ccccc1 | 99.5% (inactive)
CC1(C)CC(=O)C2(CC3=C(CC(C)(C)CC3=O)O2)C(=O)C1 | 97.1% (inactive)
CCCn1nc(NC(=O)CC(C)C)c2cc3ccccc3nc21 | 87.3% (inactive)
Cc1ccc(C2=[N+]([O-])C3(CCCCC/C3=N\O)N(O)C2(C)C)o1 (stereo unspecified) | 93.7% (inactive)
COc1ccc(-c2nc(CS(=O)CC(=O)NCC3CCCO3)c(C)o2)cc1 (stereo unspecified) | 102% (inactive)
CN(C(=O)c1ccc2c(c1)OCO2)C1(C(=O)NC2CCCCC2)CCCCC1 | 83.6% (inactive)
CCn1c(=O)cc(OCC(=O)N2CCc3ccccc32)c2ccccc21 | 89.9% (inactive)
Cn1c(=O)[nH]c(=O)c2[nH]c(CN3CCN(Cc4ccccc4)CC3)nc21 | 99.5% (inactive)
